Test results reported in the supplement of paper PMC10849652.
About 8,800 targets were measured; listed, in parts, are those with a hit and a random draw of the rest. About 0.5% of all pairs of compound and target were hits.

Key:
Assay in all cases: log2 fold change, soluble protein after heating vs DMSO (PISA); higher = thermal stabilisation; K562 lysate, 10 uM; active = over 0.2 and 3.5 SD of the protein, either way, in both replicates (recomputed)
[1] = compound: CN1CCc2c(c3ccccc3n2Cc2ccc(C(=O)NO)cc2)C1 [Tubastatin A]
Summary of the method: (§1)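 Pellets of K562 cells were dounce-homogenised in PBS pH 7.4 with 1 mM MgCl2, and the crude extract was held at 1 mg/mL protein for a 30 min treatment with 10 μM compound. Aliquots were heated for 3 min over 48°C-58°C and pooled before NP-40 was added to 0.5% at 4°C. The supernatant from 21,000xg for 90 min was quantified by TMTpro 16plex LC-MS/MS with channel sums equalised. Values are reported from duplicates as log-two fold change in thermal stability relative to solvent controls.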

[2] = compound: CNC(=O)C1=CC=CC=C1NC2=NC(=NC=C2Cl)NC3=C(C=C(C=C3)N4CCOCC4)OC
Summary of the method: as §1

[3] = compound: CNc1nc(-c2ccc3c(N)n[nH]c3c2)cc(N2C[C@@H](C(=O)NC3CCCCC3)CC[C@H]2C)n1
Summary of the method: as §1

[4] = compound: COC(=O)N[C@@H](C)CNc1nccc(-c2cn(C(C)C)nc2-c2cc(Cl)cc(NS(C)(=O)=O)c2F)n1 [encorafenib]
Summary of the method: as §1

[5] = compound: COC(=O)[C@H](CCSC)NC(=O)C1=C(C=C(C=C1)NC[C@H](CS)N)C2=CC=CC=C2
Summary of the method: as §1

[6] = compound: COc1cc(Nc2ncc3c(n2)-c2ccc(Cl)cc2C(c2c(F)cccc2OC)=NC3)ccc1C(=O)O [alisertib]
Summary of the method: as §1

[7] = compound: COc1cc2ncnc(Nc3ccc(F)c(Cl)c3)c2cc1OCCCN1CCOCC1 [gefitinib]
Summary of the method: as §1

[8] = compound: C[C@@H](Oc1cc(-c2cnn(C3CCNCC3)c2)cnc1N)c1c(Cl)ccc(F)c1Cl [crizotinib]
Summary of the method: as §1

[9] = compound: C[C@H](Nc1ncnc2nc[nH]c12)c1cc2cccc(Cl)c2c(=O)n1-c1ccccc1 [duvelisib]
Summary of the method: as §1

[10] = compound: Cc1cc(Nc2cc(N3CCN(C)CC3)nc(Sc3ccc(NC(=O)C4CC4)cc3)n2)n[nH]1 [tozasertib]
Summary of the method: as §1

[11] = compound: Cc1ccc(-n2nc(C(C)(C)C)cc2NC(=O)Nc2ccc(OCCN3CCOCC3)c3ccccc23)cc1 [doramapimod]
Summary of the method: as §1

[12] = compound: CN1CC[C@H](c2c(O)cc(O)c3c(=O)cc(-c4ccccc4Cl)oc23)[C@H](O)C1 [alvocidib]
Summary of the method: as §1

[13] = compound: CNC(=O)c1ccc(Nc2ncc(C(F)(F)F)c(NCc3nccnc3N(C)S(C)(=O)=O)n2)cc1 [defactinib]
Summary of the method: as §1

[14] = compound: COc1cc2nc(-c3cc(F)ccc3O)nc(N[C@@H]3CNC[C@H]3C(C)(C)O)c2cc1OC
Summary of the method: as §1

[15] = compound: CS(=O)(=O)CCNCc1ccc(-c2ccc3ncnc(Nc4ccc(OCc5cccc(F)c5)c(Cl)c4)c3c2)o1 [lapatinib]
Summary of the method: as §1

[16] = compound: C[C@H](C1=CC=C(C=C1)C(=O)NC2=C3C=CNC3=NC=C2)N
Summary of the method: as §1

[17] = compound: Cc1cc(Nc2cc(CN3CCOCC3)c3nc(C)c(Cc4ccc(Cl)cc4F)n3n2)n[nH]1 [gandotinib]
Summary of the method: as §1

[18] = compound: Cc1cccc(CC(=O)N2CCc3c2ccc(-c2cn(C)c4ncnc(N)c24)c3F)n1
Summary of the method: as §1

[19] = compound: CS(=O)(=O)N1CCN(Cc2cc3nc(-c4cccc5[nH]ncc45)nc(N4CCOCC4)c3s2)CC1 [pictilisib]
Summary of the method: as §1

[20] = compound: Cc1ccc(NC(=O)c2ccc(CN3CC[C@H](N(C)C)C3)c(C(F)(F)F)c2)cc1Nc1nccc(-c2cncnc2)n1 [bafetinib]
Summary of the method: as §1

Measured: log2 fold change

STK38L (UniProt Q9Y2H1)
Sequence of UniProt Q9Y2H1 (Q9Y2H1 whole entry, looked up): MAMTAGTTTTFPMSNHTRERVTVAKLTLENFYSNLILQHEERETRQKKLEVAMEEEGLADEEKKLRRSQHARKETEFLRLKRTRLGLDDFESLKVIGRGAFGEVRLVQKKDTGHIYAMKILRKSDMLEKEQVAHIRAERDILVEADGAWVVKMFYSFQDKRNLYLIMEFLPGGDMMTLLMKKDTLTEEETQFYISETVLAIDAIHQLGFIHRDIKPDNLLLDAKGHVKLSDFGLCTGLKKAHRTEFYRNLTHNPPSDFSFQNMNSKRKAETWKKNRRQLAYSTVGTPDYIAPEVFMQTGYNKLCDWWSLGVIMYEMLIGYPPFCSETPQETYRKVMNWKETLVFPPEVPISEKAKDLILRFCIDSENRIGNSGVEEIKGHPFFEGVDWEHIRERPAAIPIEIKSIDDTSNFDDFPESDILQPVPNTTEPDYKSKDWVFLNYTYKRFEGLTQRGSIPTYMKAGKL
active: [2] 0.647
inactive: [1] -0.063 | [3] 0.06 | [4] -0.036 | [5] 0.193 | [6] 0.06 | [7] -0.049 | [8] -0.059 | [9] -0.007 | [10] -0.009 | [11] -0.025

TAF11 (UniProt Q15544)
Sequence of UniProt Q15544 (Q15544 whole entry, looked up): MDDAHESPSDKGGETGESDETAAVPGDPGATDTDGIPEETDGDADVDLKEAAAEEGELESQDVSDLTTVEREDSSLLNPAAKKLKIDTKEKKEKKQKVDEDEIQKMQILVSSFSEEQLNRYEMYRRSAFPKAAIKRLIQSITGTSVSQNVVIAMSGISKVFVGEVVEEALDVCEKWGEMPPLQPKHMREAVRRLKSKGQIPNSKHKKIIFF
active: [5] 0.398
inactive: [12] -0.015 | [1] 0.014 | [13] -0.151 | [3] 0.137 | [4] -0.155 | [6] -0.053 | [14] 0.048 | [7] 0.064 | [15] 0.003 | [8] -0.085 | [16] -0.036 | [9] -0.06 | [17] 0.026 | [10] 0.102 | [11] 0.023 | [18] 0

SPAG1 (UniProt Q07617)
inactive: [1] 0.071 | [13] -0.014 | [14] -0.03 | [15] -0.058 | [19] 0.17 | [8] 0 | [11] -0.025 | [20] -0.265

TAOK2 (UniProt Q9UL54)
inactive: [12] -0.053 | [1] 0.046 | [13] -0.001 | [3] -0.015 | [4] -0.033 | [5] 0.055 | [6] 0.02 | [14] 0.02 | [7] -0.009 | [15] -0.049 | [19] -0.054 | [8] -0.081 | [16] -0.136 | [9] -0.002 | [17] 0.07 | [10] -0.026 | [11] 0.046 | [20] -0.004 | [18] 0.261

SIN3B (UniProt O75182)
Sequence of UniProt O75182 (O75182 whole entry, looked up): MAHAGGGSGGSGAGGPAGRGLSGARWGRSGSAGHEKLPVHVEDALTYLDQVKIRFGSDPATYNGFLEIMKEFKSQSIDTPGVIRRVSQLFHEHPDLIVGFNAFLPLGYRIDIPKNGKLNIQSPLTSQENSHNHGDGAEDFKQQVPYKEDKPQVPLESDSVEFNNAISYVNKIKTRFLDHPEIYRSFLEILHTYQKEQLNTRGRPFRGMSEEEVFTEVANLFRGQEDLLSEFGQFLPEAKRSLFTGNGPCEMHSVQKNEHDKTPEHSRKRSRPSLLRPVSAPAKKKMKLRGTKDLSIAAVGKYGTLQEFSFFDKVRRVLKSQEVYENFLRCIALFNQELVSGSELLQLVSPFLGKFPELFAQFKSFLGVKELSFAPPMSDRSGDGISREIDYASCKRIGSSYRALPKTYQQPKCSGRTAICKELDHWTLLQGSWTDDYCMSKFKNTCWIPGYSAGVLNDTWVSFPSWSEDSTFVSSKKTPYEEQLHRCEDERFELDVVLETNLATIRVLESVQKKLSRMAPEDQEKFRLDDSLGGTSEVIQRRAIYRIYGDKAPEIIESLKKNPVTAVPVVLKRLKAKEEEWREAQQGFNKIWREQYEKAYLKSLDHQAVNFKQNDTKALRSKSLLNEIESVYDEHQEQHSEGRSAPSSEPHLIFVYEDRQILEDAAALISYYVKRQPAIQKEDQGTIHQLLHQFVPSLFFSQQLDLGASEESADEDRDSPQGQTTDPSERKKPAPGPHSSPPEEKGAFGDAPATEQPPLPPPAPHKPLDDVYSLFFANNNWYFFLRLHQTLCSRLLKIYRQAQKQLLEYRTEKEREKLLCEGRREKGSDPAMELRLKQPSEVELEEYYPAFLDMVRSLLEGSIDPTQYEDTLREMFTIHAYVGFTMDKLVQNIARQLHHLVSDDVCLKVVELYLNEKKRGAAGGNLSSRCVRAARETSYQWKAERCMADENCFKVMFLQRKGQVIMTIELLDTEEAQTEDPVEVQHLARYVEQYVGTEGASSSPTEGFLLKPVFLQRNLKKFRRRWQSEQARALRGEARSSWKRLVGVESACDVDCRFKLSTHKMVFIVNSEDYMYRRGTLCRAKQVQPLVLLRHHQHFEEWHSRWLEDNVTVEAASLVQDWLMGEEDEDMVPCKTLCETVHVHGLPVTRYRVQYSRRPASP
inactive: [12] -0.463 | [13] 0.185 | [4] 0.12 | [5] 0.272 | [6] -0.064 | [7] 0.793 | [8] -0.057 | [16] -0.318 | [17] 0.116 | [10] -0.095 | [11] 0.584 | [18] -0.611

SLC39A13 (UniProt Q96H72)
inactive: [1] -0.125 | [2] -0.058

SNAPC2 (UniProt Q13487)
inactive: [12] -0.034 | [1] -0.117 | [2] -0.005 | [3] -0.175 | [6] 0.014 | [7] -0.044 | [19] 0.08 | [8] -0.007 | [16] 0.024 | [9] -0.129 | [17] 0.01 | [11] 0.03 | [20] -0.537 | [18] -0.033

TAOK2 isoform 2 (UniProt Q9UL54)
inactive: [6] -0.046 | [7] -0.202

STK3 isoform 2 (UniProt Q13188)
inactive: [1] -0.075 | [13] 0.205 | [3] 0.015 | [4] -0.046 | [5] -0.068 | [14] 0.269 | [7] 0.002 | [15] -0.045 | [19] 0.02 | [8] 0.299 | [16] -0.029 | [9] -0.058 | [10] 0.224 | [11] -0.035 | [20] 0.001 | [18] 0.122
active: [17] 0.468

SNIP1 (UniProt Q8TAD8)
inactive: [6] -0.024 | [7] -0.015

TARDBP (UniProt K7EN94)
inactive: [13] -0.197 | [4] 0.224 | [5] 0.04 | [10] 0.257

SURF2 (UniProt Q15527)
Sequence of UniProt Q15527 (Q15527 whole entry, looked up): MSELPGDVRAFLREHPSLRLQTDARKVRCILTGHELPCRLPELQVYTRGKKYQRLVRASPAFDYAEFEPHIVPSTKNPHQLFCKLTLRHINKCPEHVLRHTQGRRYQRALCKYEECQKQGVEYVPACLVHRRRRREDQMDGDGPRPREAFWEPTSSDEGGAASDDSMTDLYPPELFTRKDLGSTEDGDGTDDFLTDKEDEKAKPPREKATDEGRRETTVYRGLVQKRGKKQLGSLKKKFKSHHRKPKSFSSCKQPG
inactive: [12] -0.02 | [1] -0.276 | [13] 0.016 | [3] 0.013 | [4] -0.001 | [6] -0.005 | [14] 0.011 | [7] -0.041 | [15] -0.005 | [19] -0.049 | [8] -0.031 | [16] -0.008 | [9] 0.014 | [17] 0.092 | [10] -0.061 | [11] -0.018 | [20] -0.055 | [18] 0.111
active: [5] -0.319

SLC41A1 (UniProt Q8IVJ1)
inactive: [12] -0.213 | [1] 0.055 | [2] 0.043 | [4] 0.071 | [5] -0.031 | [6] 0.024 | [14] 0.014 | [7] 0.153 | [15] -0.059 | [8] 0.141 | [16] -0.09 | [17] 0.136 | [10] -0.016 | [11] 0.01 | [18] 0.113

STK17A (UniProt Q9UEE5)
Sequence of UniProt Q9UEE5 (Q9UEE5 whole entry, looked up): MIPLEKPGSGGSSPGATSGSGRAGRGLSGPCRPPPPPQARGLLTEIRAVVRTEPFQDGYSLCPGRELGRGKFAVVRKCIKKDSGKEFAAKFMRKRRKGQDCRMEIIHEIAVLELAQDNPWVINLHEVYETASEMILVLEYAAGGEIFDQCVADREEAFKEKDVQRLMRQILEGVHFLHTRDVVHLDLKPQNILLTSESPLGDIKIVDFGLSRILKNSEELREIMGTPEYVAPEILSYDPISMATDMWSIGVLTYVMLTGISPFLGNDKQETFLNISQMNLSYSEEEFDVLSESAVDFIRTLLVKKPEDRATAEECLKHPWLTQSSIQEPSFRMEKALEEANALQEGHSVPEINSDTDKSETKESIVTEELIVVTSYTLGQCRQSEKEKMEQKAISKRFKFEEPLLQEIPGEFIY
inactive: [12] 0.182 | [6] -0.291 | [7] -0.141 | [16] 0.315 | [17] -0.001 | [18] -0.197

STMN3 (UniProt Q9NZ72)
inactive: [1] 0.009 | [2] 0.014 | [13] 0.023 | [3] 0.029 | [4] -0.015 | [5] -0.021 | [6] -0.082 | [14] -0.012 | [7] -0.041 | [15] -0.017 | [19] -0.08 | [8] 0.009 | [9] -0.023 | [10] -0.023 | [11] -0.003 | [20] 0.041

STK26 isoform 3 (UniProt Q9P289)
Sequence of UniProt Q9P289 (Q9P289 whole entry, looked up): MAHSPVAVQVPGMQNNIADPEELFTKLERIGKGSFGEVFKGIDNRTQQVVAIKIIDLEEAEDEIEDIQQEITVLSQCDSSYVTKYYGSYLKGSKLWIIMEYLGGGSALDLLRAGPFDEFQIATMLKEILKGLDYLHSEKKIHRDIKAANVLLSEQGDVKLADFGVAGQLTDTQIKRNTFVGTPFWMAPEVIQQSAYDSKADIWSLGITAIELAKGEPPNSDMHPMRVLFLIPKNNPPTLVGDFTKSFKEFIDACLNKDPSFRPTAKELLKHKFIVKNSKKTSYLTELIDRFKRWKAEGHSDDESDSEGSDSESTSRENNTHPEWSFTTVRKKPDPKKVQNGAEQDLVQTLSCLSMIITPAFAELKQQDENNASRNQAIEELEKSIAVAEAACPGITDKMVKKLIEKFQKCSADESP
inactive: [3] 0.058 | [4] 0.034 | [5] 0.001 | [8] 0.095 | [9] 0.008 | [10] -0.001 | [11] -0.416

SHB (UniProt Q15464)
inactive: [12] -0.139 | [1] -0.108 | [2] 0.169 | [3] 0.067 | [14] 0.034 | [15] -0.07 | [8] -0.044 | [16] -0.305 | [9] -0.034 | [17] 0.186 | [11] 0.028 | [18] -0.129

SMC4 (UniProt C9JJ64)
inactive: [19] 0.006 | [20] -0.251

STAU1 isoform 3 (UniProt O95793)
Sequence of UniProt O95793 (O95793 whole entry, looked up): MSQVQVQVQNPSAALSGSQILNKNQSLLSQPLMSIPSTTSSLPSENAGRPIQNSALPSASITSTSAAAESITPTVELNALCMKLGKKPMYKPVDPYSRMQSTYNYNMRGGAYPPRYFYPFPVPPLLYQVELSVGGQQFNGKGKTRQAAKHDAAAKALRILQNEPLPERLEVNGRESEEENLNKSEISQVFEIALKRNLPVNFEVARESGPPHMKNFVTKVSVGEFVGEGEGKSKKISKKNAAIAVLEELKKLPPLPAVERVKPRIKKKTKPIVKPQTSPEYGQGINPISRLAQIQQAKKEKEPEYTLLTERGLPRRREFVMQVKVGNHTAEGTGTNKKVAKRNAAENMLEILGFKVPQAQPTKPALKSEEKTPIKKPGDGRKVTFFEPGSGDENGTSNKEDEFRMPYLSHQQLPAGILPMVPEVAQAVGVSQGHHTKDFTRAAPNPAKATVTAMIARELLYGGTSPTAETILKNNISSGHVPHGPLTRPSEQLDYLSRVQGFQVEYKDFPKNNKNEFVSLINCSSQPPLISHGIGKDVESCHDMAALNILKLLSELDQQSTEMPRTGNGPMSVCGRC
inactive: [12] -0.06 | [2] -0.044 | [6] -0.068 | [7] 0.03 | [19] 0.048 | [8] 0.049 | [16] -0.298 | [17] 0.112 | [11] 0.269 | [20] -0.086 | [18] 0.078

SMC1B isoform 3 (UniProt Q8NDV3)
inactive: [1] 0.038 | [2] 0 | [13] 0.147 | [3] 0.028 | [4] 0.039 | [5] -0.03 | [6] 0.027 | [14] -0.03 | [7] 0.044 | [15] 0 | [19] -0.037 | [8] -0.019 | [9] 0.015 | [10] 0.26 | [11] -0.036 | [20] -0.093

SMYD3 (UniProt Q9H7B4)
inactive: [1] -0.122 | [2] -0.018 | [13] 0.036 | [3] 0.028 | [4] 0.022 | [5] 0.071 | [6] -0.044 | [14] 0 | [7] 0.034 | [15] 0.017 | [19] -0.018 | [8] -0.146 | [9] 0.062 | [10] 0.023 | [11] 0.053 | [20] -0.062

SHC1 (UniProt P29353)
inactive: [12] 0.144 | [16] 0.029 | [17] -0.033 | [18] 0.009

SNRPD2 (UniProt K7EJB5)
inactive: [1] -0.001 | [2] -0.057 | [13] -0.074 | [3] 0.054 | [4] -0.069 | [5] 0.047 | [6] 0.103 | [14] 0.025 | [7] 0.107 | [15] 0.005 | [8] -0.202 | [9] 0.014 | [10] 0.051 | [11] 0.105

SLCO4A1 (UniProt Q96BD0)
active: [19] -0.687
inactive: [12] -0.129 | [6] -0.041 | [7] -0.001 | [16] 0.016 | [17] 0.062 | [20] -0.334 | [18] 0.012

SIX5 (UniProt Q8N196)
Sequence of UniProt Q8N196 (Q8N196 whole entry, looked up): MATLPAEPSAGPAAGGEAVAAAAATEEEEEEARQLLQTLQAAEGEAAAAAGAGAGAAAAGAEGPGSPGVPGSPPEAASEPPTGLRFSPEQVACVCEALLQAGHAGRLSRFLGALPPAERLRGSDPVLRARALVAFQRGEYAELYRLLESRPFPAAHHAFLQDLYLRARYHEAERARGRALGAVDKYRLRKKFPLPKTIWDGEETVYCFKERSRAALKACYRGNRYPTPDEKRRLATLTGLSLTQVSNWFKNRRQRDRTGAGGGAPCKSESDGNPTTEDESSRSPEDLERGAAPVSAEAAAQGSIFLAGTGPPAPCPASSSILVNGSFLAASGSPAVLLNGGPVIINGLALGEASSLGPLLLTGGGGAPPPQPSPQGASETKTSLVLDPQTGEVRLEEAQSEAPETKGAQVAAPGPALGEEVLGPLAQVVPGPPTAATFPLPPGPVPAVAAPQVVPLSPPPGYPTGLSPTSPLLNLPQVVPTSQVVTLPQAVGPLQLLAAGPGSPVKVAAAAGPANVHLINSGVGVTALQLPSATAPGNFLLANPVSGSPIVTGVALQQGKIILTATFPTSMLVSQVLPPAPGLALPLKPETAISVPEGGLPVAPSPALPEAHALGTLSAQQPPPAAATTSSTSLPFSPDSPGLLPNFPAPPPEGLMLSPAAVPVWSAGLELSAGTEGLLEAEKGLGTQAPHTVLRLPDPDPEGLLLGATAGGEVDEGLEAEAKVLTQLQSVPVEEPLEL
inactive: [12] 0.159 | [1] 0.117 | [2] 0.015 | [3] 0.043 | [6] 0.023 | [14] 0.008 | [7] 0.13 | [15] -0.105 | [19] 0.015 | [8] -0.075 | [16] 0.22 | [9] 0.039 | [11] 0.143 | [20] -0.009 | [18] -0.306
active: [17] -0.48

SPA17 (UniProt Q15506)
Sequence of UniProt Q15506 (Q15506 whole entry, looked up): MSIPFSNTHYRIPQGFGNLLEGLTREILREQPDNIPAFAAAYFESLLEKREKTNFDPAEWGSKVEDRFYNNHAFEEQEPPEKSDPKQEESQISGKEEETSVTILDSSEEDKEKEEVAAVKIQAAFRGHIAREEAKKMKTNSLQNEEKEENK
inactive: [12] -0.208 | [1] 0.021 | [13] 0.056 | [3] 0.038 | [4] -0.007 | [5] -0.032 | [14] -0.038 | [15] 0.058 | [19] -0.012 | [8] 0.019 | [9] 0.009 | [17] 0.303 | [10] -0.022 | [11] 0.054 | [20] -0.076 | [18] 0.25
active: [16] -0.498

SLC22A18 (UniProt Q96BI1)
Sequence of UniProt Q96BI1 (Q96BI1 whole entry, looked up): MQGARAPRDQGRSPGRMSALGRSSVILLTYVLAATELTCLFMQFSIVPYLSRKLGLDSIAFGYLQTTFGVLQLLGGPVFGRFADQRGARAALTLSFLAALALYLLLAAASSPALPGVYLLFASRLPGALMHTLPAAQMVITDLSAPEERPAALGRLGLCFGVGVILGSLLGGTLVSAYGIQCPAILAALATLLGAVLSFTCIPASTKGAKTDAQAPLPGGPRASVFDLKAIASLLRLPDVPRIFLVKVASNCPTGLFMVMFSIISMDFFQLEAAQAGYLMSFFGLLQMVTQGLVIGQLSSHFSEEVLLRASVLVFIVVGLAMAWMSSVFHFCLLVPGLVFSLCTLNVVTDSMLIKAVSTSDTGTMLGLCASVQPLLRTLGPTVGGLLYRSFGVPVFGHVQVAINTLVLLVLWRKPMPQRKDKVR
inactive: [12] -0.035 | [2] 0.052 | [13] -0.076 | [4] 0.009 | [5] -0.013 | [14] -0.077 | [15] 0.072 | [19] 0.026 | [8] -0.064 | [16] -0.094 | [17] 0.147 | [10] -0.004 | [11] 0.032 | [20] -0.001 | [18] 0.033
